# BAZ2B inh: qHTS Assay for Inhibitors of BAZ2B; Bromodomain adjacent to zinc finger domain protein 2B (Homo sapiens), Q9UIF8; AlphaScreen BAZ2B-H3K14Ac peptide displacement; 4.4% of 360,000 active; Potency, µM (highest dose often 114 µM), for inactives: at the top dose activity change, negative = inhibition, usual class: inhibitors; note: % is set by controls: 0 for no effect and ±100 for the full control effect; nearly all actives have a fitted effect of over 60% in size
#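 Multi-concentration screen (max 110 uM) measuring displacement of acetylated histone H3 peptide from BAZ2B by AlphaScreen, using 50 nM protein, 50 nM peptide and 10 ug/mL streptavidin donor plus Ni-chelate acceptor beads.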
# L3MBTL1 block: qHTS Assay for the Inhibitors of L3MBTL1; AlphaScreen L3MBTL1–H3K9me1 peptide binding; 0.66% of 230,000 active; Potency, µM (doses to about 57.1 µM), for inactives: top-dose activity, negative = inhibition, actives largely listed as inhibitors; Lethal(3)malignant brain tumor-like protein 1 (Homo sapiens), Q9Y468; note: % is set by controls: 0 for no effect and ±100 for the full control effect; nearly all actives have a fitted effect of over 60% in size
#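 L3MBTL1 (50 nM) pre-complexed 30 min with biotinylated H3(1-15)K9me1 peptide (75 nM), then compounds added for 30 min at room temperature; AlphaScreen streptavidin donor/nickel chelate acceptor beads (10 ug/mL final) read after 30 min dark incubation.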
# G9a block: qHTS Assay for Inhibitors of Histone Lysine Methyltransferase G9a; Histone-lysine N-methyltransferase EHMT2 (Homo sapiens), Q96KQ7; Potency, µM (doses to about 102 µM), for the others: at the top dose activity, negative = inhibition, hits mostly inhibitors; 8.8% of 350,000 active; G9a H3K9 monomethylation, AlphaScreen, 2 h; note: % is set by controls: 0 for no effect and ±100 for the full control effect; nearly all actives have a fitted effect of over 75% in size
#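 AlphaScreen detection with an anti-monomethyl H3K9 antibody quantified product after a 2 h room-temperature reaction containing 500 nM biotinylated H3K9 peptide, 20 µM SAM and 20 nM enzyme, which had been preincubated 15 min with compound.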
# HP1b binding inh: HTS for Inhibitors of HP1-beta Chromodomain Interactions with Methylated Histone Tails | 0.56% of 390,000 active | Potency, µM (series often up to 114 µM), for inactives: at the highest dose activity change, negative = inhibition, actives largely listed as inhibitors | Chromobox protein homolog 1 (Homo sapiens), P83916 | AlphaScreen HP1-beta / biotin-H3K9me3 peptide binding; note: nearly all actives have a fitted effect of over 70% in size
#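 AlphaScreen: HP1-beta (50 nM) preformed 30 min with biotin-H3(1-18)K9me3 peptide (50 nM) in PBS pH 7.4, 0.01% Tween-20. Compound added for 30 min at RT, then streptavidin donor/nickel chelate acceptor beads (10 ug/mL) for 30 min.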
# Sfp PPTase inh: qHTS Assay for Inhibitors of Bacillus subtilis Sfp phosphopantetheinyl transferase (PPTase); 4'-phosphopantetheinyl transferase ffp (Bacillus subtilis), Q9F4F7; Biochemical Sfp PPTase activity, qHTS; Potency, µM, inactives show largest response in the series, negative = inhibition, hits mostly inhibitors; 3.5% of 310,000 active; AID 1490, 2009;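 note: the enzyme is Sfp with the accession as filed and its product quenches rhodamine fluorescence; 0% = enzyme reaction without inhibitor and -100% = no enzyme wells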
#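 With Hepes-Na pH 7.6 buffer containing 10 mM MgCl2, Sfp (15 nM) modified BHQ-2-YbbR (12.5 uM) using rhodamine-CoA (5 uM). Two reads 30 minutes apart at 525/598 nm yielded each well's rate.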
# JMJD2A Tudor inh: qHTS Assay for Inhibitors of JMJD2A-Tudor Domain | Lysine-specific demethylase 4A (Homo sapiens), O75164 | AlphaScreen JMJD2A-Tudor / H3K4me3 peptide binding | Potency, µM (highest dose often 114 µM), inactives show at the highest dose activity change, negative = inhibition, usual class: inhibitors | 4.4% of 390,000 active; note: % is set by controls: 0 for no effect and ±100 for the full control effect; nearly all actives have a fitted effect of over 50% in size
# Target sequence (O75164 whole entry, looked up, the tested form may be a part): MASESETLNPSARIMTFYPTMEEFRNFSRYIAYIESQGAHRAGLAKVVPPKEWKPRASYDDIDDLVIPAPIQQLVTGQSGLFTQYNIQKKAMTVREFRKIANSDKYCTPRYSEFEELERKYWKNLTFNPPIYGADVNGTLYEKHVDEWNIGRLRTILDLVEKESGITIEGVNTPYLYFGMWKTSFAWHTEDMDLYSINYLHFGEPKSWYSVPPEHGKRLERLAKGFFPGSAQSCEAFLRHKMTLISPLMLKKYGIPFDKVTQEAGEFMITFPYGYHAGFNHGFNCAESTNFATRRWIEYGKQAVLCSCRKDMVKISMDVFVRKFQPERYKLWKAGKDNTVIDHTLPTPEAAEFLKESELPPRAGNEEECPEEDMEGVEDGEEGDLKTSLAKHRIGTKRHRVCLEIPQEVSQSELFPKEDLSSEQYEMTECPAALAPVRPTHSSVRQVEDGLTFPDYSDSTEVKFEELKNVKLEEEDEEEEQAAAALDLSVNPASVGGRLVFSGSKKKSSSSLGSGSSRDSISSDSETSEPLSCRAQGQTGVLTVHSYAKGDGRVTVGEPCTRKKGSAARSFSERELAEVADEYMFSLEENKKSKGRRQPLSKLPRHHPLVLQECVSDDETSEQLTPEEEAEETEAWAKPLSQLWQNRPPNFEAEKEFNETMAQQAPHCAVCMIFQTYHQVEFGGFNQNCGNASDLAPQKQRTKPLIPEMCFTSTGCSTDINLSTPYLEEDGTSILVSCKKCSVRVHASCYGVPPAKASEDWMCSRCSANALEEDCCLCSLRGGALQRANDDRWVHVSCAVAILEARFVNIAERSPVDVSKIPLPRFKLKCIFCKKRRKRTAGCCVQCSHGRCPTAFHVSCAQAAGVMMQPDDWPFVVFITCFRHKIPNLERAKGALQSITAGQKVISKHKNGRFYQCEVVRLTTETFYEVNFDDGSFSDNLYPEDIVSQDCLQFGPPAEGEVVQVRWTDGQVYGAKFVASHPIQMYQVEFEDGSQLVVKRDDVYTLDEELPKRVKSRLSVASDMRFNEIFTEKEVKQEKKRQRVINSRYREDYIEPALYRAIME
# The depositor's hits bear a star; ? = inconclusive; . = not tested or not shown; [ ] = another dose, or the depositor's remark. Most compounds without a hit are left out; they make up all but 12% or so of the library. Calls come from the whole dose curve; as a rule, active = well fitted curve in the direction sought with a large enough effect; inconclusive = small, poorly fitted or top-dose-only effect, or another doubt; inactive = no such curve, though single readings can be large; an effect the other way counts as inactive or inconclusive. Potency is the fitted concentration of half-maximal effect.
SMILES,BAZ2B inh,L3MBTL1 block,G9a block,HP1b binding inh,Sfp PPTase inh,JMJD2A Tudor inh
COc1ccc(N2CCN(CCNC(=O)Nc3ccc([N+](=O)[O-])cc3OC)CC2)cc1,?,.,45µM*,?,5%,50µM*
O=C(c1ccc(N2CCCS2(=O)=O)cc1)N1CCN(c2ccccc2)CC1,-1%,.,?,-3%,16%,-16%
CCC(c1nnnn1Cc1ccccc1)N1CCN(C(=O)c2ccco2)CC1 (stereo not given),15%,-12%,79µM*,24%,-6%,17%
CCC(CC)C(=O)Oc1c(Sc2ccccc2[N+](=O)[O-])c(C)nn1C(C)(C)C,?,-10%,32µM*,?,-16%,-35%
Oc1ccc2ccccc2c1C=Nc1ccccc1Br,?,-4%,.,?,-18%,?
Cc1ccnc2nc(C(=O)Nc3nnc(-c4ccc(Cl)cc4)o3)nn12,?,.,?,29%,-3%,18µM*
CCN(CC)S(=O)(=O)c1cccc(-c2nc3n(n2)Cc2ccccc2-3)c1,-33%,3%,50µM*,24%,11%,-32%
CC(C)CN(CC(C)C)C(=S)Nc1ccc(Cl)cc1,-29%,-5%[11.4 µM],-2%,70%,13%,0%
COc1cccc(CN(C)Cc2c(O)ccc3ccccc23)c1,3%,.,8.9µM*,5%,-3%,-6%
CCCCn1c(N)c(N(CCOC)C(=O)c2cc(-c3ccco3)nc3ccccc23)c(=O)[nH]c1=O,50µM*,?,40µM*,-38%,.,40µM*
Cc1c(O)ccc2c(CN3CCN(Cc4ccccc4)CC3)cc(=O)oc12,2%,.,-13%,25%,9%,-22%
CCOC(=O)C1CCCN(CCC(=O)Nc2ccccc2C)C1 (stereo not given),-11%,61%,33%[0.501 µM],32%,-16%,-4%
CSc1nnc(-c2ccccc2)o1,.,6%,21%[59 µM],23%,15%,2%
CN(Cc1ccccc1)C(=O)COC(=O)c1ccc(Br)o1,.,2%,.,10%,.,-5%
Cc1ccc(C)c(CSC2=NC(C)(C)Nc3ccccc32)c1,101%[57.1 µM],.,74%[59 µM],239%,.,122%
CC1C(=O)C(C)(C)C(=O)OC1c1ccc([N+](=O)[O-])cc1 (stereo not given),-14%,.,50µM*,48%,2%,2%
O=C(OCC(=O)N1CCc2ccccc21)c1ccc[nH]c1=O,-10%,1%,-16%,0%,20%,14µM*
FC(F)(F)Oc1ccc(Nc2nc(N3CCOCC3)nc(N3CCOCC3)n2)cc1,?,.,.,32%,-1%,18µM*
COc1ccc(CN(Cc2ccc(C(=O)O)cc2)C(=S)Nc2ccccc2C)cc1OC,-11%,.,45µM*,36%,-22%,-16%
CSc1nn(CCc2ccncc2)c(=S)s1,?,-11%,-41%[12.7 µM],49%,50µM*,-8%
O=C1c2oc3ccc(Cl)cc3c(=O)c2C(c2ccco2)N1CCN1CCOCC1 (stereo not given),-36%,-9%,11µM*,10%,1%,-25%
S=C(Nc1ccc2c(c1)OCO2)Nc1ccccc1Cl,-17%,-8%,?,34%,18µM*,-14%[11.4 µM]
COc1ccc(C(=O)NCCS(=O)(=O)N2CCOCC2)cc1,10%,6%,-42%,9%,.,-10%
COc1cc2ccc(=O)oc2c(OC)c1OC,.,.,-25%[2.33 µM],.,1%,.
CCOC(=O)CCN1C(=O)[C@@H]2[C@H]3C(=CC[C@H]2C1=O)C(=O)[C@H]1O[C@H]1[C@H]3O,.,.,.,.,-6%,.
SMILES,BAZ2B inh,L3MBTL1 block,G9a block,HP1b binding inh,Sfp PPTase inh,JMJD2A Tudor inh
COc1ccccc1CNc1ncncc1-c1ccccc1Cl,.,.,12%[0.501 µM],.,0%,.
Cn1c(=O)c(=O)n(C)c2cc([N+](=O)[O-])c(N3CCOCC3)cc21,?,6%,.,24%,-10%,-8%
COc1ccccc1NC(=O)C1=C(C)Nc2ncnn2C1c1ccc[nH]1 (stereo not given),?,.,-44%[59 µM],17%[57 µM],.,56µM*
C=C(C)Cn1c(SCC(=O)N/N=C/c2ccccc2)nc2ccccc2c1=O,-1%,4%,11%[59 µM],13%,79µM*,-10%[57.1 µM]
Cc1ccc(O)c(N/C=C/C(=O)c2ccc(F)cc2)c1,-4%,2%,35µM*,48%,0%,-14%
COCCN1CCn2c(nc3cc(Nc4nnc(C)c5ccccc45)ccc32)C1,?,.,?,34%,6%,89µM*
CC1CCCC(NC(=O)COC(=O)[C@@H](NC(=O)c2ccccc2Cl)C(C)C)C1C (stereo not given in full),.,1%,.,41%,.,-7%
COc1ccc(CCNC(=O)NCCc2c[nH]c3ccccc23)cc1OC,-22%,.,-4%[2.33 µM],-6%,11%,-18%
COc1ccccc1CN1C[C@@H]2C[C@@H](c3ccccc3C)N3CCC[C@@]23C1=O,-11%,-13%,5%,6%,15%,-28%
CCCOc1ccc(N2C(=O)CC(N(CCc3ccccc3)C(=O)c3ccccc3)C2=O)cc1 (stereo not given),-6%,20%,.,25%,3%,-8%
CCCCn1c(-c2csc(CC)c2)n[nH]c1=S,-36%,-7%,1.8µM*,-19%,20µM*,40µM*
COCCn1c(NC(=S)NC(=O)C2CC2)cc(=O)[nH]c1=O,?,-6%,?,12%,22µM*,1µM*
O=c1c2ccccc2n2c(=S)[nH]nc2n1-c1ccccc1,?,.,5µM*,?,45µM*,3.2µM*
CCCSCC(=O)Nc1ncc2c(n1)-c1ccccc1CC2,56µM*,?,8.9µM*,23%,-11%,?
CC(Oc1ccc(Cl)cc1Cl)c1nc(-c2ccc(NC(=O)c3ccccn3)cc2)no1 (stereo not given),3%,1%,21%[59 µM],30%,4%,-5%
COC(=O)Nc1ccc(=O)n(Cc2c(Cl)cccc2Cl)c1,-24%,-6%,71µM*,10%,-10%,-12%
CCC(O)C1CCN(C(=O)c2ccc(OC3CCN(Cc4ccccn4)CC3)cc2)CC1 (stereo not given),-33%,.,-8%,34%,2%,2%
CCCCC/C=C\C[C@@H]1O[C@H]1/C=C/C(O)C/C=C\CCCC(=O)O (stereo not given in full),.,.,.,.,5%,.
